SW480 rereplic = A quantitative high throughput screen for small molecules that induce DNA re-replication in SW480 colon adenocarcinoma cells; Potency, µM (doses to about 46.1 µM), for inactives: top-dose re-replication activation, actives largely listed as activators; 1.8% of 340,000 active; SW480 DNA re-replication, Hoechst DNA content imaging, 48 h; further: % of control where 0% means no effect; nearly all actives have a fitted effect of over 55% in size
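First, 250 cells per well were seeded. Next, compound or vehicle (23 nL) was pinned in, plates sat 48 hr at 37 C. Finally Hoechst was added for 40 min before fluorescence scanning.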
Integrin act MD = qHTS for Activators of Integrin-Mediated Alleviation for Muscular Dystrophy | alpha7betagal myoblasts, beta-gal FDG fluorescence, 48 h | Potency, µM (series often up to 38.3 µM), inactives show top-dose activation, hits mostly activators | 0.064% of 350,000 active | AID 624291, 2012;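 further: 100% = response of the positive control SU9516; nearly all actives have a fitted effect of over 60% in size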
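Alpha7betagal+/- myoblasts (passage 13) were plated 16-24 hr, then exposed to compounds (1:260 dilution of DMSO stock) for 48 hours at 37C. After MPER lysis, β-galactosidase reporter activity was read as FDG fluorescence (ex 480/em 540) after 30 minutes.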
Mito fusion act = qHTS Assay for Small Molecule Inhibitors of Mitochondrial Division or Activators of Mitochondrial Fusion | S. cerevisiae fusion-defective mutant growth rescue, CellTiterGlo 48 h | Potency, µM (titrated, usually from 46.1 µM), without a hit: at the highest dose growth rescue (activation), actives largely listed as activators | 0.23% of 320,000 active; further: % of control where 0% means no effect; nearly all actives have a fitted effect of over 45% in size
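Growth-rescue viability read-out: after 48 h at the non-permissive 37C in glycerol/ethanol YPEG, yeast mitochondrial fusion mutants are measured by CellTiterGlo luminescence; compounds (23 nl pinned per well) restoring growth score as division inhibitors or fusion activators.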
MCF10A rereplic = A quantitative high throughput screen for small molecules that induce DNA re-replication in MCF 10a normal breast cells. 2.9% of 350,000 active. Potency, µM (series often up to 46.1 µM), for inactives: top-dose activity, positive = re-replication, actives largely listed as activators. MCF 10A DNA re-replication, Hoechst nuclear intensity, 48 h; further: % of control where 0% means no effect; nearly all actives have a fitted effect of over 50% in size
A-T KAP1 phos = qHTS Assay for Identifying a Potential Treatment of Ataxia-Telangiectasia | F2112 A-T fibroblasts, KAP-1 phosphorylation AlphaLISA; neocarzinostatin DNA damage 30 min before lysis | Potency, µM (titrated, usually from 57.5 µM), without a hit: at the top dose activation, actives largely listed as activators | 0.19% of 320,000 active | AID 485349, 2010; further: % of control where 0% means no effect; nearly all actives have a fitted effect of over 45% in size
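hTERT-immortalized A-T patient fibroblasts (F2112), 500 cells/well in OPTI-MEM, 1% FBS, got compounds for 60 min, then NCS for 30 min at 37C. Lysates were then assayed for phospho-KAP-1 by AlphaLISA (anti-pKAP1 donor, anti-KAP1 acceptor beads), 6 hr at 25C.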
Numbers without * were called inactive; ? = inconclusive; nt = no result given; [ ] = remark or other dose. The list is not random: actives were taken first. Their share in the collection is about 4.2%. The call rests on the fitted dose curve; in most records, active means well fitted activation curve with a large enough effect; inconclusive means small, poorly fitted or top-dose-only effect; inactive means no such curve, though single readings can be large or run the other way. Potency means the concentration at half of the fitted maximal effect.

SMILES	SW480 rereplic	Integrin act MD	Mito fusion act	MCF10A rereplic	A-T KAP1 phos
CC1=C(C(=O)O)CC(S(=O)(=O)O)C1(C)C (stereo not drawn)	-5%	13%	nt	-4%	nt
CCOC(=O)CN1C(=O)C(O)(CC(=O)c2ccco2)c2ccccc21 (stereo not drawn)	12%	-37%	0%	?	18%
Cc1cc(=O)oc2cc(OCC(=O)N3CC(C)OC(C)C3)ccc12 (stereo not drawn)	-2%	-58%	0%	-3%	nt
COc1ccccc1CNC(=O)COC(=O)/C=C/c1ccc2c(c1)OCO2	-6%	1%	nt	7%	-18%
CCOc1ccc(CSC(=N)N)cc1Cl	?	-49%	1%	18µM*	-1%
Cc1ccc2nc(SCC(=O)Nc3ccccc3N3CCOCC3)c(C#N)cc2c1	?	27%	5%	?	nt
C[C@@H]1CN([C@H](C)CO)C(=O)CCCn2nncc2CO[C@H]1CN(C)Cc1ccc(O)cc1	nt	17%	nt	nt	nt
O=C(CSc1nc2ccc(Nc3nc(N4CCCC4)nc(N4CCCC4)n3)cc2s1)NCc1ccco1	-9%	17%	-2%	5.8µM*	-5%
CCN(Cc1ccccc1)C(=O)CCS(=O)(=O)c1ccc2c(c1)CCN2C(C)=O	4%	?	4%	0%	4%
O=C1NC(c2ccc(Cl)cc2)Nc2ccccc21 (stereo not drawn)	-9%	23%	17%	-41%	9%
COc1cc2c(cc1OC)[C@H](Cc1ccc(O)cc1)NCC2	?	-13%	0%	16µM*	-3%
COc1ccc2c(c1)c(CC(=O)Nc1ccc(C(C)=O)cc1)c(C)n2C(=O)c1ccc(Cl)cc1	-18%	12%	-20%	3%	2%
CCOC(=O)c1cccc(NC(=O)c2c(NCc3ccccc3)[nH]c(=O)[nH]c2=O)c1	?	10%	nt	5.8µM*	nt
CCN(CC(=O)Nc1ccccc1OC)C(=O)c1ccc2[nH]c3c(c2c1)CC(C)CC3 (stereo not drawn)	-9%	-16%	0%	18µM*	-6%
O=P(O)(Cc1ccccc1)Cc1ccccc1	-4%	1%	-2%	-1%	7%
COc1ccc(NS(=O)(=O)c2cc(OC)ccc2NC(=O)c2cc(C)oc2C)cc1	13µM*	-12%	-11%	13µM*	1%
CCN(c1ccccc1)S(=O)(=O)c1ccc(OC)c(NC(=O)CN(C)C)c1	13%	-36%	0%	?	1%
CC(C)n1c(=N)c(C(=O)NCCc2ccccc2)cc2c(=O)n3ccccc3nc21	23µM*	-34%	-4%	13µM*	-1%
NC(=O)C1CCN(C(=O)C(Cc2ccccc2)NC(=O)c2ccccc2)CC1 (stereo not drawn)	21µM*	-24%	-1%	27%	1%
Cc1ccc(NS(=O)(=O)c2ccc(Cl)c(C(=O)Nc3ccccc3-c3nc4ccccc4[nH]3)c2)cc1C	8.2µM*	2%	?	5.2µM*	0%
CCN(CC)CCC(=O)N1c2ccccc2Sc2ccc(Cl)cc21	14µM*	nt	-10%	30µM*	3%
O.O.O.O.O.O.O.O=S(=O)([O-])[O-].[Co+2]	5%	nt	nt	7%	nt
Nc1c(S(=O)(=O)c2ccccc2)c2nc3ccccc3nc2n1/N=C/c1cccc(O)c1	7%	-70%	21%	0.92µM*	-4%
O=C(CN1C2CCCC1CC(NC(=O)C1CCCCC1)C2)Nc1ccccc1C(F)(F)F (stereo not drawn)	-9%	-37%	3%	0%	3%
Cc1cc([N+](=O)[O-])ccc1NC(=O)/C=C/c1cccs1	-94%	-4%	0%	-62%	-2%
SMILES	SW480 rereplic	Integrin act MD	Mito fusion act	MCF10A rereplic	A-T KAP1 phos
COc1ccc(-c2cc(C(=O)OCC(=O)c3cccc([N+](=O)[O-])c3)c3cc(C)ccc3n2)cc1	0%	?	-6%	18µM*	-7%
CCn1c(SCC(=O)C(C)(C)C)nnc1-c1ccccn1	1%	-1%	-7%	23µM*	-3%
CCC1=Nc2cc(C(=O)NCC3CCCO3)ccc2Sc2ccc(Cl)cc21 (stereo not drawn)	?	-57%	6%	12µM*	-4%
Cc1ccccc1NC(=S)N/N=C1\CC(C)(C)Oc2ccc(O)cc21	19%	106%	-5%	16%	-6%
Cc1cc(C)c2nc(N3CCC(C(=O)N4CCN(C(=O)c5ccco5)CC4)CC3)sc2c1	1%	-25%	7%	11%	5%
CCOC(=O)[C@@H]1[C@H]2COc3cc(OC)ccc3[C@H]2N2C(=O)N(c3cccc(F)c3)C(=O)[C@]12C	0%	14%	nt	23%	3%
O=C(CCl)Nc1ccc(-c2ccccc2)cc1	?	-84%	8%	16µM*	1%
COc1ccccc1Nc1ccc2c(O)cc(S(=O)(=O)O)cc2c1	-13%	?	nt	27%	nt
Cc1nc(N2CCN(c3ccccn3)CC2)c2c(C)c(C(=O)N3CCN(c4ccccc4F)CC3)sc2n1	7%	?	?	7.3µM*	-14%
CN(CCO)c1nc(N)c2c(N)nc3c(c2c1C#N)CC(=O)N3C1CCCC1	nt	nt	1%	nt	2%
O=C(Nc1cc(Cl)ccc1-n1cncn1)c1ccc([N+](=O)[O-])s1	23µM*	-58%	-27%	21µM*	?
CCCS(=O)(=O)c1nnnn1-c1cccc(OC)c1	?	-55%	-26%	6.5µM*	4%
CN(C)/C=C1/C=C(c2ccccc2)OC1=O	?	13%	0%	18µM*	-3%
COc1ccc([N+](=O)[O-])cc1NC(=O)COC(=O)C12CC3CC(CC(O)(C3)C1)C2	nt	-14%	nt	nt	nt
O=C1CCC2c3[nH]c4ccccc4c3CCN12 (stereo not drawn)	nt	2%	nt	nt	nt
O=C(CNCc1ccccc1)Nc1ccc(Oc2ccccc2)cc1	18µM*	-21%	1%	?	1%
CCOC(=O)C1CCCN(C(=O)c2cc3cc(Br)ccc3oc2=O)C1 (stereo not drawn)	6.3µM*	0%	-2%	5%	3%
CN(C)S(=O)(=O)c1cccc(NC(=S)Nc2cccc3cnccc23)c1	?	-24%	-9%	21µM*	7%
Cc1ccc(Nc2nc(-c3ccncc3)nc3ccccc23)cc1	55%	-11%	0%	9.2µM*	3%
CCOc1cc(-c2nc(-c3ccccc3)c(-c3cc([N+](=O)[O-])ccc3C)[nH]2)ccc1O	21%	-32%	14µM*	5%	nt
COc1ccc(-c2cc3c(=O)n(CC(=O)NCCCN4CCN(Cc5ccccc5)CC4)ncn3n2)cc1	-10%	-29%	5%	-6%	-5%
CCOC(=O)C(=Cc1ccc(OCc2ccc([N+](=O)[O-])cc2)c(OC)c1)C(=O)OCC	4.6µM*	-46%	6%	5.8µM*	4%
COc1ccc(Nc2nc(-c3sc(C)nc3C)cs2)c(OC)c1	21µM*	-12%	-4%	?	-29%
CC1CCN(c2nc(Cl)nc(Nc3ccc([N+](=O)[O-])cc3)n2)CC1	-3%	13%	?	5.2µM*	-10%

Compound activity (PubChem BioAssay)
